From PubChem BioAssay (NCI)
Compounds without any hit were thinned out: in the full panel of roughly 79,000, 15% have a hit. Unmarked numbers belong to inactive results. Calls of active or inactive are those of the source. No stated cut-off is given here; in the data, active means growth inhibition above about 70%; inactive means the rest.

Assay: NCI Yeast Anticancer Drug Screen. Data for the bub3 strain (AID 167)
Conditions: S. cerevisiae bub3 mutant strain, at 50.0 µM, stronger effect = higher value
Description: Growth inhibition of yeast strains with defined genetic alterations is measured as a screen for potential anti-cancer activity. Selected strains with alterations in DNA damage repair or cell cycle control were exposed to compounds and growth inhibition was measured relative to vehicle treated controls. The strain used in this assay is bub3

In order of rising growth inhibition:
1. NC(CP(=O)(O)O)C(=O)O (stereo not given)  -32.4%
2. O=C(CP(=O)(O)O)c1cccs1  -17.8%
3. C[N+]12C(=O)CC3OCC=C4C[N+]5(C)CCC6(c7ccccc71)C2C3C4CC65O (stereo not given)  -17.6%
4. C1C[OH+]CC[OH+]CC[OH+]CC[OH+]CC[OH+]1.[Cl-].[V]  -12%
5. CCP(=S)(CC)P(=S)(CC)CC  -11.8%
6. NC(=O)Oc1ccccc1  -10%
7. O=C1CCN(C2(c3ccccc3)CCCCC2)CC1  -8.85%
8. S=C1c2ccc(Cl)cc2-n2cnnc2C2CSCN12 (stereo not given)  -6.1%
9. Cc1cc(C)c(O)c(C)c1  -5.25%
10. CNC(C)Cc1ccccc1OC (stereo not given)  -4.55%
11. CS(=O)(=O)c1ccc(COP(N)(=O)N(CCCl)CCCl)cc1 (stereo not given)  -4.2%
12. O=C(c1ccccc1)N1CC1  -3.8%
13. Cc1ccc(C(=O)Nc2ccc(CP(=O)(O)O)cc2)cc1NC(=O)c1cccc(NC(=O)Nc2cccc(C(=O)Nc3cc(C(=O)Nc4ccc(CP(=O)(O)O)cc4)ccc3C)c2)c1  -1.55%
14. NC(=O)c1cc([N+](=O)[O-])c(N(CCCl)CCCl)c([N+](=O)[O-])c1  -1.55%
15. COc1cc(C=C2C(=O)NC(=S)NC2=O)cc(OC)c1OC  -1.35%
16. COc1nc(N2CCNCC2)nc2c1CCCC2  -0.75%
17. O=C(c1ccccc1)P(C(=O)c1ccccc1)C(=O)c1ccccc1  -0.05%
18. O=NN1CCCCC1  0.15%
19. CCC[As](=O)(O)CC[As](=O)(O)CCC  0.8%
20. CCOP(C)(=O)C(N)Cc1ccc(OC)c(OC)c1 (stereo not given)  1.1%
21. Cc1ccc([P+](=O)O)cc1Cl  1.65%
22. O[As](O)O.S=C(S)c1ccccc1S  1.75%
23. O=[As](O)(O)c1cccc(Cl)c1  1.9%
24. C(=C\C1CC2CCCN2O1)/c1ccccc1 (stereo not given)  2.45%
25. COc1cc(C2(C)CCCCC2)c(OC)cc1C1(C)CCCCC1  2.75%
26. C=CCn1nnnc1N  3.1%
27. O=C1CCCCC1CN1CCCCC1 (stereo not given)  3.45%
28. CC[As](=O)(O)c1ccc(OC)c(I)c1  4.35%
29. C[C@]12CC[C@@H]3C4=CC(=O)CC[C@@H]4CC[C@H]3[C@@H]1CC[C@@H]2O  4.8%
30. CN(C)CCNC(=O)c1ccc(N(CCCl)CCCl)c([N+](=O)[O-])c1[N+](=O)[O-]  9.65%
31. COC(=O)CN(CCCl)P1(=O)OCCCN1CCCl (stereo not given)  10.3%
32. CC(C)c1cccc(C(C)C)c1O  10.9%
33. CCC(Br)C(=O)OCCCl (stereo not given)  15.5%
34. CC1CCC2C(C)C(=O)OC3OC4(C)CCC1C32OO4 (stereo not given)  18.2%
35. CC(O)C[As](=O)(O)c1cccc(Cl)c1 (stereo not given)  37.5%
36. Oc1ccccc1C=NCCN=Cc1ccccc1O.[Fe]  46%
37. Cc1ccccc1-n1c(/C=C\c2ccccn2)nc2ccccc2c1=O  53.6%

With `Cc1cc(C)c(C(=O)O)c(C)c1.[Hg]` the growth inhibition was 99.7% (active).
With `O=C(O)C(CSC(c1ccccc1)(c1ccccc1)c1ccccc1)N1C(=O)c2ccccc2C1=O` (stereo not given) the growth inhibition was 98.8% (active).
In the case of `C[CH2][Sn](/[CH]=C\CO)([CH2]C)[CH2]C`, the growth inhibition was 93.6% (active).
